Assay results: PubChem BioAssay (EPA / NIEHS)
Several values for one entry are separate records, joined by “and”; a condition that tells them apart may be missing. Equal values may be shown once. Records with an inconclusive call do not appear. Activity calls are given as the source filed them. How the source made its calls, unless noted: active means hit-call score of the fitted dose curve at least 0.9, where 1 is the maximum; inactive means score below 0.9.

Tests used:
[1] = ATG_NF_kB_CIS: Attagene CIS-FACTORIAL HepG2 Assay for human Nuclear Factor Kappa B (NF-kB) (AID 2282991); conditions: HepG2 Attagene cis-factorial NF-kB reporter mRNA; actives raise or lower the signal
Summary of the method: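 Read-out: reporter transcript levels quantified by RT-PCR plus capillary electrophoresis of 6-FAM-labelled, HpaI-cut fragments. Transfected HepG2 cells, 24 h compound exposure, endogenous NF-kB-driven cis element; gain or loss scored versus DMSO.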

[2] = ATG_NRF2_ARE_CIS: Attagene CIS-FACTORIAL HepG2 Assay for human Nuclear Factor Erythroid 2 Related Factor 2 (NFR2) response to Antioxidant Response Elements (ARE) (AID 2282992); conditions: HepG2 Attagene ARE/NRF2 reporter, transcription factor activity; actives raise or lower the signal;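 on AC50: reporter mRNA level measured by RT-PCR and capillary electrophoresis fluorescence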
Summary of the method: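 Multiplexed reporter mRNA profiling in HepG2 after a 24 h chemical exposure. Curves fitted in both directions relative to DMSO negative control.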

[3] = biological target: Cellular tumor antigen p53 (Homo sapiens) (UniProt P04637); assay: ATG_p53_CIS: Attagene CIS-FACTORIAL HepG2 Assay for human p53 Transcription Factor (AID 2282994); conditions: HepG2 p53 cis-element reporter, Attagene mRNA; actives raise or lower the signal
Summary of the method: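 Multiplexed reporter mRNA assay in human HepG2 liver cells; cis-regulated units report endogenous factor activity. Values come from bidirectional curve fitting against DMSO negative control after 24 h treatment.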

[4] = biological target: human Peroxisome Proliferator-activated Receptor delta (PPARd), PPARD (gene 5467) (UniProt Q03181); assay: ATG_PPARd_TRANS: Attagene TRANS-FACTORIAL HepG2 Assay for human Peroxisome Proliferator-activated Receptor delta (PPARd) (AID 2283002; active means hit-call score of the fitted dose curve at least 0.9, where 1 is the maximum)
Summary of the method: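 Read-out is induced reporter mRNA, quantified by RT-PCR with fluorescent labelling and capillary electrophoresis after 24 h dosing. Cells are HepG2 transiently carrying multiple GAL4-UAS reporter units driven by exogenous NR-GAL4 chimeras; DMSO serves as baseline.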

[5] = ATG_Oct_MLP_CIS: Attagene CIS-FACTORIAL HepG2 Assay for human Octamer-Binding Transcription Factor (Oct) (AID 2282993); conditions: HepG2 Attagene cis-factorial Oct reporter, mRNA; actives raise or lower the signal
Summary of the method: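 Readout is reporter transcript level from RT-PCR with fluorescent primer extension and capillary electrophoresis, fitted in both directions against DMSO. Transfected HepG2 reporter units report endogenous factor activity after 24 h dosing.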

[6] = biological target: human Peroxisome Proliferator-activated Receptor alpha (PPARa), PPARA (gene 5465) (UniProt Q07869); assay: ATG_PPARa_TRANS: Attagene TRANS-FACTORIAL HepG2 Assay for human Peroxisome Proliferator-activated Receptor alpha (PPARa) (AID 2283001; active means hit-call score of the fitted dose curve at least 0.9, where 1 is the maximum;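 on AC50: potency for gain of reporter signal over DMSO so agonist or activator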)
Summary of the method: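 Reporter transcripts from GAL4-UAS units in transfected HepG2 were quantified 24 h after dosing. Detection used reverse transcription, PCR, fluorescent primer extension and capillary electrophoresis, with DMSO as baseline.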

[7] = BSK_3C_TissueFactor: BioMAP Diversity Plus: 3C Assay for Tissue Factor Biomarker Activity (AID 2282997); conditions: BioMAP 3C HUVEC, tissue factor biomarker readout; actives raise or lower the signal
Summary of the method: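 ELISA read-out of Tissue Factor levels on human umbilical vein endothelium collected 24 h after chemical dosing. Gain or loss of signal was fitted relative to DMSO.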

[8] = BSK_3C_uPAR: BioMAP Diversity Plus: 3C Assay for Urokinase-type plasminogen activator receptor (uPAR) Biomarker Activity (AID 2282998); conditions: BioMAP 3C HUVEC, uPAR biomarker ELISA; actives raise or lower the signal
Summary of the method: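 Cell-surface uPAR on HUVEC (3C system) read by ELISA at 24 h post-treatment, with DMSO as baseline and fitting in both directions. Parallel cultures stained with SRB to flag overt cytotoxicity.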

[9] = BSK_3C_VCAM1: BioMAP Diversity Plus: 3C Assay for Vascular cell adhesion molecule 1 (VCAM1) Biomarker Activity (AID 2282999); conditions: BioMAP 3C HUVEC, VCAM1 ELISA, cytokine-stimulated; actives raise or lower the signal
Summary of the method: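 Endothelial cells from human umbilical vein are treated with test chemical. At 24 h, VCAM-1 is measured by ELISA, and responses in either direction are fitted relative to DMSO.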

[10] = BSK_4H_Eotaxin3: BioMAP Diversity Plus: 4H Assay for Eotaxin 3 Biomarker Activity (AID 2283000); conditions: primary human endothelial cells (HUVEC); actives raise or lower the signal
Summary of the method: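 Chemicals were added to human umbilical vein endothelium cultures, and Eotaxin-3 was quantified by ELISA at 24 h. Values were derived by bidirectional fitting with DMSO serving as negative control and activity baseline.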

Measured: AC50

Chain of human Peroxisome Proliferator-activated Receptor alpha (PPARa), PPARA (gene 5465) (Q07869 whole entry, looked up, the tested form may be a part): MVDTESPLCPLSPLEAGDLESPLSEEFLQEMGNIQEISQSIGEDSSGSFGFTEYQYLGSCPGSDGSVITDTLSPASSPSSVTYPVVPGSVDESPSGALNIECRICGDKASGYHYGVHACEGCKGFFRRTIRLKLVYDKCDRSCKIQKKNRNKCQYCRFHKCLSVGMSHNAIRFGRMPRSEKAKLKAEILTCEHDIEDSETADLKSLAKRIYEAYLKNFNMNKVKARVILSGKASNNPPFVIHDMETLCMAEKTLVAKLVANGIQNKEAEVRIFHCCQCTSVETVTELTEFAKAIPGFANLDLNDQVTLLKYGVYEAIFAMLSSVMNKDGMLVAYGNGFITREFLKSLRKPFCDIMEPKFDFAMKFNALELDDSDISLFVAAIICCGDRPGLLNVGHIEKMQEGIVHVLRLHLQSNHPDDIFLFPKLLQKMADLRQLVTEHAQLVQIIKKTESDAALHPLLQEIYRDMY
Chain of Cellular tumor antigen p53 (Homo sapiens) (P04637 whole entry, looked up): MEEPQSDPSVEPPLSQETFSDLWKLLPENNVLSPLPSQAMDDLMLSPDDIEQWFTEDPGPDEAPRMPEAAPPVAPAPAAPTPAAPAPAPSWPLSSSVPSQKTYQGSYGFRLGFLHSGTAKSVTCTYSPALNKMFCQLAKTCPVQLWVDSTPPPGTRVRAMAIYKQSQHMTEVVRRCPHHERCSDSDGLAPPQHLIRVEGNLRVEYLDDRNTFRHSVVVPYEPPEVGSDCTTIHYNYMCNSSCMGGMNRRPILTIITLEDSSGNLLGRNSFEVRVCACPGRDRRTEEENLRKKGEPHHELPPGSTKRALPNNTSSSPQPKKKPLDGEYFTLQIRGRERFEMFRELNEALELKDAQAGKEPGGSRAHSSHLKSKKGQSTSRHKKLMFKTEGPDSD
Chain of human Peroxisome Proliferator-activated Receptor delta (PPARd), PPARD (gene 5467) (Q03181 whole entry, looked up, the tested form may be a part): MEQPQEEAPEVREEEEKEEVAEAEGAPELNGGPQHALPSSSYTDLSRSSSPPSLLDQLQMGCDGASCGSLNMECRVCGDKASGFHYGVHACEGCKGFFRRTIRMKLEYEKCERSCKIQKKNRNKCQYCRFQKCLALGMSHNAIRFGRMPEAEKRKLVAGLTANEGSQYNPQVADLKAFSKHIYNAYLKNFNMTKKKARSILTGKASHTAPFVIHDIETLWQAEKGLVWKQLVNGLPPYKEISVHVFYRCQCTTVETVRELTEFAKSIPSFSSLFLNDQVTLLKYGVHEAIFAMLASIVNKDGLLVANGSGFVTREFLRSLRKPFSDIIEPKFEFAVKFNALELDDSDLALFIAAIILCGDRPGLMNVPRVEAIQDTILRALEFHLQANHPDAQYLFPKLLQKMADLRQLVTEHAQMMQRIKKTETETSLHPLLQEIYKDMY

ClCCN1CCOCC1
inactive: [1] | [2] | [3] | [4]

Cc1cc(C(F)(C(F)(F)F)C(F)(F)F)ccc1NC(=O)c1cccc(I)c1C(=O)NC(C)(C)CS(C)(=O)=O
inactive: [2] | [5] | [3]

CC(C)(c1ccc(O)c(-c2ccccc2)c1)c1ccc(O)c(-c2ccccc2)c1
inactive: [1] | [3] | [4]
active: [2] 4.64 µM

C=C(C)C(=O)OCCCCOC(=O)C(=C)C
inactive: [5]
active: [2] 48.3 µM

ClCc1ccccc1Cl
active: [2] 12.4 µM | [5] 74.7 µM

CC(F)(F)CC(F)(F)F
inactive: [1] | [2] | [3] | [4]

CCCSP(=S)(OCC)Oc1ccc(SC)cc1 (configuration not stated)
inactive: [2] | [5] | [3] | [6]

CCOC(=O)CCN(SN(C)C(=O)Oc1cccc2c1OC(C)(C)C2)C(C)C
active: [2] 26.2 µM | [7] 31.1 µM | [8] 32.5 µM | [9] 20 µM | [10] 28.8 µM
inactive: [5] | [3] | [6] | [4]

CCCCCCCCCCCCN(C)C
inactive: [7] | [8] | [9] | [10] | [6] | [4]
active: [2] 46.9 µM | [5] 54.9 µM | [3] 33.4 µM

Cc1c([N+](=O)[O-])c(C)c([N+](=O)[O-])c(C(C)(C)C)c1[N+](=O)[O-]
active: [8] 20 µM | [9] 20 µM | [10] 28.2 µM
inactive: [2] | [5] | [3] | [7]

O=C(CBr)c1ccc(O)cc1
active: [2] 41.5 µM
inactive: [5] | [3]

CC(C)CC(C)(c1ccc(O)cc1)c1ccc(O)cc1
inactive: [1] | [4]
active: [2] 11.1 µM | [3] 11.1 µM

CC(=O)C(F)(F)C(F)(F)F
inactive: [1] | [2] | [3] | [4]

ClCCCCl
inactive: [1] | [2] | [3] | [4]

N#Cc1ccc(Cl)cc1
inactive: [1] | [2] | [3] | [6] | [4]

COCC(=O)N(c1c(C)cccc1C)[C@H](C)C(=O)OC
inactive: [2] | [5] | [3] | [7] | [8] | [9] | [10] | [6]

CC(C)O.CC(C)O.OCCN(CCO)CCO.OCCN(CCO)CCO.[Ti]
inactive: [1] | [2] | [7] | [8] | [9] | [10]

CN(C1CCCCC1)C1CCCCC1
active: [2] 61.1 µM
inactive: [5]

CCCCOC(=O)COC(=O)c1ccccc1C(=O)OCCCC
inactive: [2] | [5] | [3] | [7] | [8] | [9] | [10] | [4]

CC(C)(C)c1cc([N+](=O)[O-])cc(C(C)(C)C)c1O
inactive: [3] | [6] | [4]
active: [2] 2.48 µM | [5] 19.8 µM | [7] 3.94 µM | [8] 0.467 µM | [9] 9.12 µM | [10] 0.016 µM

O=c1[nH]c(=O)n(Cl)c(=O)n1Cl
inactive: [2] | [5]

O=[N+]([O-])c1ccc(Cl)c([N+](=O)[O-])c1
inactive: [2] | [5] | [3]

CCCCCCCCCCCCCl
inactive: [2] | [5] | [3]

CNC(=O)CSP(=O)(OC)OC
inactive: [1] | [2] | [4]

C[C@@H]1O[C@@H](O[C@H]2C[C@@H](O)[C@]3(CO)[C@H]4[C@H](O)C[C@]5(C)[C@@H](C6=CC(=O)OC6)CC[C@]5(O)[C@@H]4CC[C@]3(O)C2)[C@H](O)[C@H](O)[C@H]1O
inactive: [4]
active: [2] 19.5 µM | [5] 0.62 µM | [6] 71.4 nM

N#CS
inactive: [2] | [5] | [3] | [4]

Nc1ncn[nH]1
inactive: [2] | [5] | [4]

O=C(Cl)OCCOCCOC(=O)Cl
inactive: [2] | [5] | [3] | [6]

N#Cc1cccnc1
inactive: [2] | [5] | [7] | [8] | [9] | [10] | [6] | [4]

CCOCn1c(-c2ccc(Cl)cc2)c(C#N)c(Br)c1C(F)(F)F
inactive: [2] | [6] | [4]
active: [5] 1.92 µM

CCOC(=O)Cc1ccccc1
inactive: [2] | [5] | [6]

c1ccc2sc(SNC3CCCCC3)nc2c1
active: [2] 80.6 µM | [7] 1.16 µM
inactive: [5] | [8] | [9] | [10] | [6] | [4]

CN(C)C(=S)S
inactive: [5] | [7] | [8] | [9] | [10]
active: [2] 26.8 µM

C=CC(Cl)CCl (configuration not stated)
inactive: [5] | [8] | [9] | [10]
active: [2] 20.2 µM | [7] 0.0174 µM

Fc1cccc(Cl)c1CCl
active: [2] 26.3 µM
inactive: [5] | [4]

O=C(N[C@H]1CN2CCC1CC2)c1ccc2c(c1)OCCO2
inactive: [2] | [5] | [7] | [8] | [9] | [10] | [4]

Cc1cc(Cl)ccc1N
active: [2] 27.4 µM and 36.6 µM
inactive: [5] | [7] | [8] | [9] | [10] | [6]

CC(C)(C)c1ccc(CCOc2ncnc3ccccc23)cc1
inactive: [2] | [5] | [6]

O=C(O)COc1cc(Cl)c(Cl)cc1Cl
inactive: [2] | [5] | [7] | [8] | [9] | [10] | [4]

O=c1nc(O)n(Cl)c(=O)n1Cl
inactive: [2] | [5] | [6]

CCOP(=S)(OCC)SCSc1cc(Cl)ccc1Cl
inactive: [2] | [3]

O=C(CCl)Nc1ccccc1
active: [2] 2.21 µM | [5] 8.75 µM | [3] 7.86 µM
inactive: [6] | [4]

Brc1ccc(Br)cc1
inactive: [2] | [5] | [3] | [6] | [4]

C=CC(=O)NC(C)(C)CC(C)=O
inactive: [2] | [5] | [3] | [6]

CC1CC(=O)O1 (configuration not stated)
inactive: [2] | [4]

Nc1nc(N)nc(Cl)n1
inactive: [2] | [3]

O=C(O)CC(O)(CC(=O)O)C(=O)O
inactive: [2] | [5] | [3] | [4]

C=CCc1ccccc1O
inactive: [2] | [3] | [6]

C[N+](C)(C)Cc1ccccc1
inactive: [2] | [6]

O=[N+]([O-])c1ccccc1O
inactive: [2] | [5] | [3] | [6]

CCC[N+](CCC)(CCC)CCC
inactive: [2] | [5] | [3] | [4]

O=NN1CCOCC1
inactive: [2] | [3] | [4]

CCCCCCCCCCCCOS(=O)(=O)O
inactive: [2] | [5]
active: [6] 3.86 µM and 12.1 µM

COc1ccc(N)cc1
inactive: [2] | [5] | [3] | [6] | [4]

CCCCN(CCCC)C(=S)[S-].CCCCN(CCCC)C(=S)[S-].[Ni+2]
inactive: [2] | [5] | [7] | [8] | [9] | [10]

OC[P+](CO)(CO)CO
inactive: [5] | [3] | [4]
active: [2] 30.2 µM and 26.4 µM

Cc1cccc(N=Nc2ccc(N(C)C)cc2)c1
inactive: [5] | [3] | [6] | [4]
active: [2] 5.01 µM

CCOC(=O)OC1=C(c2cc(C)ccc2C)C(=O)NC12CCC(OC)CC2 (configuration not stated)
inactive: [5] | [3] | [6] | [4]
active: [2] 69.8 µM

Oc1c(Cl)cc(Cl)cc1Cl
active: [6] 15900 nM
inactive: [5] | [3] | [7] | [8] | [9] | [10] | [4]

CCCCN(CCCC)C(=S)S
active: [2] 23.5 µM
inactive: [5] | [6]

CC(c1ccc(O)cc1)c1ccc(O)cc1
active: [2] 67.4 µM | [5] 120 µM
inactive: [3] | [6]

C#CCO
inactive: [2] | [5] | [3] | [6] | [4]

COc1ccccc1N
inactive: [2] | [7] | [8] | [9] | [10] | [6]

CC(C)N(C(=O)CCl)c1ccccc1
active: [2] 2.75 µM | [5] 52.8 µM | [8] 20 µM | [9] 20 µM | [10] 20 µM
inactive: [7]
